Data published in PubChem BioAssay (NCATS).
Records with an inconclusive call do not appear. Active and inactive are the calls of the source. The call rests on the fitted dose curve; in most records, active means well fitted cell-killing curve with a large enough effect; inconclusive means small, poorly fitted or top-dose-only effect, or effect the other way; inactive means flat fitted curve, though single readings scatter.

Experiments:
Experiment in all cases: Primary qHTS to identify gynecologic anti-cancer compounds using libraries of approved drugs and bioactive compounds (AID 1345084); further: nearly all actives have a fitted effect of over 55% in size
Settings in all cases: Gynecologic cancer cell panel viability, ATPlite luminescence, 48 h; series mostly up to 57.5 µM
PA-1 = system: PA-1
Summary of the method: (§1)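 ATP-based viability (ATPlite), 1,000 cells/well, 16 h pre-incubation, 48 h compound at 37 C, 5% CO2, 15 min RT before read.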

SKOV3 = system: SKOV3
Summary of the method: as §1

Tov-21-G = system: Tov-21-G
Summary of the method: as §1

Tov112D = system: Tov112D
Summary of the method: as §1
On the % scale 0 is the no-effect control and ±100 the full control effect; potency means the concentration at half of the fitted maximal effect.

CCCCOC(=O)NS(=O)(=O)c1sc(CC(C)C)cc1-c1ccc(Cn2ccnc2)cc1
inactive: Potency (PA-1) | Potency (SKOV3) | Potency (Tov-21-G) | Potency (Tov112D)

CCOc1ccc(CCNC(=O)c2cc3sc(Cl)cc3n2C)cc1OCC
inactive: Potency (PA-1) | Potency (SKOV3) | Potency (Tov-21-G) | Potency (Tov112D)

C/C=C/C1=CC2=C(CO1)C(=O)C(C)(OC(=O)c1c(C)cc(O)cc1OC)C(O)C2 (stereo unspecified)
inactive: Potency (PA-1) | Potency (SKOV3) | Potency (Tov-21-G) | Potency (Tov112D)

Cc1cc(-c2cc(OC(=O)c3ccccc3)ccc2Cl)cc2nnc(Nc3ccc(OCCN4CCCC4)cc3)nc12
inactive: Potency (PA-1) | Potency (SKOV3) | Potency (Tov-21-G) | Potency (Tov112D)

O=C(O)c1ccc(S(=O)(=O)N(Cc2ccc(OC(F)(F)F)cc2)c2ncc(C(F)(F)F)cc2Cl)cc1
inactive: Potency (PA-1) | Potency (SKOV3) | Potency (Tov-21-G) | Potency (Tov112D)

O[C@@](Cc1ncc(CC2(C(F)(F)F)CC2)[nH]1)(c1ccc(-n2cccn2)cc1)C(F)(F)F
inactive: Potency (PA-1) | Potency (SKOV3) | Potency (Tov-21-G) | Potency (Tov112D)

CCOC(=O)c1cnc2ccc(-c3cncc(NS(=O)(=O)c4ccccc4)c3)cn12
active: Potency (PA-1) 1.78 µM | Potency (SKOV3) 31.6 µM | Potency (Tov-21-G) 4.47 µM | Potency (Tov112D) 1.41 µM

CO[C@H]1O[C@@H]2O[C@@]3(C)CCC4[C@H](C)CCC([C@H]1C)[C@]42OO3 (stereo partly specified)
inactive: Potency (PA-1) | Potency (SKOV3) | Potency (Tov-21-G) | Potency (Tov112D)

COC1CC(=O)C23C(=O)NC(CC(C)C)C2C(C)C(C)=CC3/C=C(\C)CCCC1O (stereo unspecified)
inactive: Potency (PA-1) | Potency (SKOV3) | Potency (Tov-21-G) | Potency (Tov112D)

C=C(COC(=O)C(O)C(O)CN)C12OC1C1(C)C(=CC2=O)C(O)C(O)CC1C (stereo unspecified)
inactive: Potency (PA-1) | Potency (SKOV3) | Potency (Tov-21-G) | Potency (Tov112D)

C=C1C(=O)OC2CC3(C)C(O)C(=O)C=C(C)C3CC12 (stereo unspecified)
inactive: Potency (PA-1) | Potency (SKOV3) | Potency (Tov-21-G) | Potency (Tov112D)

CS(=O)(=O)Nc1ccc2oc3c(OC(F)F)ccc(C(=O)Nc4c(Cl)cncc4Cl)c3c2c1
inactive: Potency (PA-1) | Potency (SKOV3) | Potency (Tov-21-G) | Potency (Tov112D)

C=C1CCC2C(C)(C(=O)O)CCCC2(C)C1CCC1=CCOC1=O (stereo unspecified)
inactive: Potency (PA-1) | Potency (SKOV3) | Potency (Tov-21-G) | Potency (Tov112D)

CC(C)=CCc1cc2c(cc1O)OC[C@H]1c3ccc(O)cc3O[C@@H]21
inactive: Potency (PA-1) | Potency (SKOV3) | Potency (Tov-21-G) | Potency (Tov112D)

O=C(C(Cc1cccc(C(F)(F)F)c1)NS(=O)(=O)c1cc(F)c2c(c1)CCNC2)N1CCCC1 (stereo unspecified)
inactive: Potency (PA-1) | Potency (SKOV3) | Potency (Tov-21-G) | Potency (Tov112D)

O=C(Nc1ccc(Cl)cc1)c1ccccc1NCc1ccncc1
inactive: Potency (PA-1) | Potency (SKOV3) | Potency (Tov-21-G) | Potency (Tov112D)

COc1ccccc1OCCN1CC(COc2cccc3[nH]c4ccccc4c23)OCC1=O (stereo unspecified)
inactive: Potency (PA-1) | Potency (SKOV3) | Potency (Tov-21-G) | Potency (Tov112D)

Cc1[nH]c2ccccc2c1CCNC(=O)c1cccs1
inactive: Potency (PA-1) | Potency (SKOV3) | Potency (Tov-21-G) | Potency (Tov112D)

CC(=O)[C@H]1CC[C@H]2[C@@H]3CC=C4C[C@@H](OS(=O)(=O)O)CC[C@]4(C)[C@H]3CC[C@]12C
inactive: Potency (PA-1) | Potency (SKOV3) | Potency (Tov-21-G) | Potency (Tov112D)

O=C1COc2nccc(-c3ccccc3F)c2CN1Cc1cc(C(F)(F)F)cc(C(F)(F)F)c1
inactive: Potency (PA-1) | Potency (SKOV3) | Potency (Tov-21-G) | Potency (Tov112D)

CC(C)(CNC(=O)c1cccc(-c2noc(C(F)(F)F)n2)c1)c1coc(-c2ccccc2)n1
inactive: Potency (PA-1) | Potency (SKOV3) | Potency (Tov-21-G) | Potency (Tov112D)

C/C=C(\C)C(=O)OC1C=C(C)CC(OC(=O)c2ccc(O)cc2)C2C1(C)CCC2(O)C(C)C (stereo unspecified)
inactive: Potency (PA-1) | Potency (SKOV3) | Potency (Tov-21-G) | Potency (Tov112D)

C=C[C@]1(C)C[C@H](O)[C@H]2C(=C)C(=O)O[C@@H]2[C@H]1C(=C)CO
inactive: Potency (PA-1) | Potency (SKOV3) | Potency (Tov-21-G) | Potency (Tov112D)

CC(=O)OCC(=O)[C@@]12O[C@@H]1C[C@H]1[C@@H]3CC=C4C[C@@H](O)CC[C@]4(C)[C@H]3CC[C@@]12C
inactive: Potency (PA-1) | Potency (SKOV3) | Potency (Tov-21-G) | Potency (Tov112D)

c1cc(-c2cnn3cc(-c4ccc(N5CCNCC5)cc4)cnc23)c2cccnc2c1
inactive: Potency (PA-1) | Potency (SKOV3) | Potency (Tov-21-G) | Potency (Tov112D)

COc1ccc(C#Cc2ccc(C(=O)N3CCC[C@@H](CO)C3)cc2)cc1
inactive: Potency (PA-1) | Potency (SKOV3) | Potency (Tov-21-G) | Potency (Tov112D)

CC[N+]1(C/C2=C/CCCCCC2)CCC(NC(=O)C2c3cc(Cl)ccc3Oc3ccc(Cl)cc32)CC1 (stereo unspecified)
inactive: Potency (PA-1) | Potency (SKOV3) | Potency (Tov-21-G) | Potency (Tov112D)

C=C1CC[C@H]2C(=C)CC[C@H]3C(=C)C(=O)O[C@@H]3[C@@H]12
inactive: Potency (PA-1) | Potency (SKOV3) | Potency (Tov-21-G) | Potency (Tov112D)

CCC(C)(OC(C)=O)C(=O)O[C@H]1[C@H](OC(C)=O)[C@]2(CO)[C@H](O)[C@H](O)[C@]3(C)C(=CCC4[C@@]5(C)CC[C@H](O[C@@H]6O[C@H](C(=O)O)[C@@H](O)[C@H](O[C@@H]7OC[C@H](O)[C@H](O[C@@H]8OC[C@H](O)[C@H](O)[C@H]8O)[C@H]7O)[C@H]6O[C@@H]6O[C@H](CO)[C@@H](O)[C@H](O)[C@H]6O)C(C)(C)C5CC[C@]43C)[C@@H]2CC1(C)C (stereo partly specified)
inactive: activity change, negative = cytotoxicity (PA-1) -11.2% [at 6.55 µM] | activity change, negative = cytotoxicity (SKOV3) -31.7% [at 6.55 µM] | activity change, negative = cytotoxicity (Tov-21-G) -3.66% [at 6.55 µM] | activity change, negative = cytotoxicity (Tov112D) -10.5% [at 6.55 µM]
